# MEKK2mut PB1 HTS – MEK5 binding signal on mutant MEKK2 PB1, primary screen, biochemical, multiplex bead flow cytometry, Alexa488-MEK5 | Alexa488-MEK5 binding to MEKK2 mutant | hit rate 0.35% among 290,000 | percent response, % at 10 µM; in the data active means percent response above about 24%, passing the limit was not always enough
# TMEM16A inh – TMEM16A chloride channel inhibitors, primary screen, cell-based, HTS. Anoctamin-1 (Mus musculus), Q8BHY3. HEK293 TMEM16A/YFP iodide influx fluorescence, ionomycin. normalized B-score (activity score, 25-100; higher = stronger inhibition) at 10 µM. hit rate 1.2% among 310,000. AID 588511, 2011;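 active means ratio plate-corrected score three or more library SD toward inhibition, starting fluorescence score within five deviations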;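 further: score derived from kinetic fluorescence span divided by baseline fluorescence per well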
# MEKK3 PB1 HTS – modulators of MEKK3-MEK5 PB1 binding, primary screen, biochemical, wildtype MEKK3, multiplex bead flow cytometry, Alexa488-MEK5 | bead-based flow cytometry, Alexa488-MEK5 binding to MEKK3; actives lie on both sides; 0 = blocked by unlabeled MEK5, 100 = vehicle | AID 1529, 2009 | binding response (% of control), % at 10 µM | hit rate 1.4% among 290,000;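 active means binding response more than 3 SD above or below the average of its plate-row segment, actives on both sides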;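 further: Alexa488 bead fluorescence after subtracting the streptavidin-only scavenger bead signal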
# MEKK2wt PB1 HTS – modulators of MEK5 binding to wildtype MEKK2, primary screen, biochemical, multiplex bead flow cytometry, Alexa488-MEK5; hit rate 1.1% among 290,000; binding response (% of control), % at 10 µM; Alexa488-MEK5 binding to MEKK2 WT; actives lie on both sides; Mitogen-activated protein kinase kinase kinase 2 (Homo sapiens), Q9Y2U5; in the data active means binding response below about 67% or above about 130%
# NTR1 agonist – agonists of human NTR1, primary screen, imaging, U2OS cells, beta-arrestin-GFP, high content | NTR1-U2OS beta-arrestin-GFP spot imaging, agonist mode | hit rate 0.17% among 330,000 | activation, % at 20 µM | AID 493036, 2011;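 active means activation at or above 40% of the spot to cytoplasm intensity ratio, with at least 20 cells analyzed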;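 further: 0% = DMSO without peptide and 100% = 100 nM NTR1 peptide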
# Target sequence (P30989 whole entry, looked up): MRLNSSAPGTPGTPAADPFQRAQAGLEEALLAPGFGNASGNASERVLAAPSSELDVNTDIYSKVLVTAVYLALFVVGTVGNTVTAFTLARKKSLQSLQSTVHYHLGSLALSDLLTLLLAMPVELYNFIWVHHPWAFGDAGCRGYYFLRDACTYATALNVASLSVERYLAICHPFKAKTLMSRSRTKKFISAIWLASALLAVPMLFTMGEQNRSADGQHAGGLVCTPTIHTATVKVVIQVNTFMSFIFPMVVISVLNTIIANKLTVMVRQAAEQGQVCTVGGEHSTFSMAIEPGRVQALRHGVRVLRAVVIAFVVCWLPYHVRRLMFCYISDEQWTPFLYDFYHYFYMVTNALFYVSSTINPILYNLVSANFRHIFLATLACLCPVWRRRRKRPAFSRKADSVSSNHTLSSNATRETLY
# TMEM16A act – TMEM16A chloride channel activators or potentiators, primary screen, cell-based, HTS. Anoctamin-1 (Mus musculus), Q8BHY3. HEK293 TMEM16A/YFP-H148Q/I152L, iodide quench fluorescence; hits give low values. B-score at 10 µM. hit rate 0.3% among 340,000. AID 623877, 2012;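 active means fluorescence-ratio B-score plate-corrected deviation score at least 3 library SD below zero, with starting fluorescence score within 5 deviations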;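 further: channel opened by trigger with iodide after compound preincubation; score built on the fluorescence ratio of max minus min over baseline; more negative score means more quench and so TMEM16A activation or potentiation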
# TMEM16A reconf – TMEM16A chloride channel inhibitors, confirmation, cell-based, re-confirmation. AID 652189, 2013. hit rate 39% among 2,300. shares compounds with TMEM16A inh. HEK293 TMEM16A/YFP-H148Q, iodide quench fluorescence; ionomycin added to raise cell calcium. inhibition, % at 10 µM;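 active means mean duplicate percent inhibition, scaled so buffer wells are 0 and the reference blocker 100, over three buffer SD above buffer mean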
# HEK293 Ca mobil – calcium mobilization in TMEM16A/YFP HEK293 cells, confirmation, counter-screen for TMEM16A inhibitor project | shares compounds with TMEM16A inh | Fluo4 calcium mobilization | hit rate 2% among 2,300 | calcium response (% of ionomycin), % at 10 µM;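 active means duplicate-averaged calcium signal over 20% of the ionomycin maximum, relative to buffer baseline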;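 further: each well's signal is peak minus trough fluorescence divided by its pre-addition baseline; 0% = buffer wells and 100% = ionomycin wells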
# YFP-HEK293 quench – iodide YFP quench changes in parental YFP-HEK293, counter-screen for TMEM16A inhibitor project, cell-based. shares compounds with TMEM16A inh. ionomycin. YFP ratio F(max-min)/F0 at 10 µM. 2,300 tested, under 10 active;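 active means yellow fluorescent protein signal ratio exceeding the buffer control mean by over 5 SD of those controls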;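 further: ratio is mean of duplicate wells from kinetic YFP trace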
# ClC-1 inh – ClC-1 chloride channel inhibition, selectivity assay for TMEM16A inhibitor project, cell-based, voltage-dependent ClC-1. shares compounds with TMEM16A inh. CHO ClC-1-YFP, iodide influx fluorescence quench; iodide control reads 0, buffer control 100. ratio percent, % at 10 µM. 2,300 tested, under 10 active;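 active means duplicate-mean ratio percent above the mean of iodide-only control wells, which defines zero, plus 5 of their SD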;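 further: higher percent means stronger block of ClC-1 iodide influx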
# The depositor's hits bear a star; i = inactive; x = no result given. In the library only some 3.4% were active in any assay of this set; here they are far more common.
SMILES,MEKK2mut PB1 HTS,TMEM16A inh,MEKK3 PB1 HTS,MEKK2wt PB1 HTS,NTR1 agonist,TMEM16A act,TMEM16A reconf,HEK293 Ca mobil,YFP-HEK293 quench,ClC-1 inh
Cc1onc(-c2c(Cl)cccc2Cl)c1C(=O)Nc1ccc2c(c1)OCCO2,2.0,100*,100.0,103.0,1.6,i,i,i,-1.03,-15.0
CC(=O)NCc1ccc(S(=O)(=O)N/N=C/c2ccc(N(C)C)cc2)cc1,-2.0,i,104.0,102.0,-1.8,i,x,x,x,x
CCN(c1ccccc1)S(=O)(=O)c1cc(C(=O)Nc2cccc(Cl)c2)ccc1F,0.0,100*,92.0,110.0,5.6,i,i,i,-1.16,-7.0
COc1ccc(CCCc2nnc(SCC(=O)Nc3cccc(C)c3)o2)cc1,-3.0,25*,96.0,98.0,-0.3,i,18.0%*,i,-1,-13.5
O=C(O)COc1ccccc1/C=C1\SC(=S)N(NC(=O)c2ccccc2O)C1=O,x,i,x,x,-0.2,i,i,i,-0.849,19.0
COc1ccc(CNC(=O)c2ccc(N3CCCC3=O)cc2)cc1,7.0,100*,112.0,109.0,2.9,i,i,i,-1.2,1.5
C#CCOCCOCCOCCNc1nc(N2CCN(C(=O)CCCCCCCCCCNC(=O)[C@H]([C@@H](C)CC)n3cc(CCCCCN)nn3)CC2)nc(N2CCN(C(=O)CCCCCCCCCCNC(=O)[C@@H]([C@H](C)CC)n3cc(CCCCCN)nn3)CC2)n1,x,i,x,x,5.2,x,x,x,x,x
CCOC(=O)c1c(-c2ccc(-c3ccccc3)cc2)csc1NC(=O)C1C2CCC(O2)C1C(=O)O (stereo unspecified),1.0,100*,105.0,99.0,2.7,i,70.0%*,i,-1.12,-91.0
O=C(CNc1cc(S(=O)(=O)N2CCOCC2)ccc1NCC1CCCO1)Nc1ccccc1F (stereo unspecified),4.0,i,96.0,95.0,-0.1,i,x,x,x,x
O=C(CCc1nc2ccccc2c(=O)[nH]1)NCCN1C(=O)S/C(=C\c2ccc(Cl)cc2Cl)C1=O,x,25*,x,x,5.8,i,i,i,-1.02,-6.0
CC(Oc1ccccc1)C(=O)Nc1cccc(F)c1 (stereo unspecified),-17.0,i,78.0,82.0,1.1,i,x,x,x,x
COc1ccc(C(=O)/C=C2/C(=O)Nc3ccccc32)cc1,4.0,i,101.0,106.0,27.9,i,x,x,x,x
CSCCC(NC(=O)c1ccc(C(C)(C)C)cc1)C(=O)O (stereo unspecified),x,i,x,x,0.2,i,x,x,x,x
Cc1ccccc1N=C/C=C1\N(C)c2ccccc2C1(C)C,-2.0,i,94.0,75.0,3.4,i,x,x,x,x
CC(C)C(NC(=O)CCNC(=O)c1ccc([N+](=O)[O-])cc1)c1nc2ccccc2[nH]1 (stereo unspecified),x,x,x,x,-0.3,i,x,x,x,x
COc1ccc(C)cc1NC(=O)COC(=O)c1ccc([N+](=O)[O-])o1,-2.0,i,97.0,92.0,9.6,i,x,x,x,x
CCOc1ncccc1C(=O)NNC(=O)c1ccc(NS(=O)(=O)c2cccs2)cc1,x,i,x,x,0.1,i,x,x,x,x
Cc1ccc(NC(=O)COc2coc(CN3CCN(Cc4ccccc4)CC3)cc2=O)cc1,x,25*,x,x,0.5,i,i,i,-0.99,-9.5
CCN(C(=O)Cc1c(C(=O)O)[nH]c2ccccc12)c1cc(OC)ccc1OC,-5.0,100*,96.0,93.0,0.2,i,i,i,-1.07,-4.5
Cc1ccc(-c2noc(CCCC(=O)NC3CCCC3)n2)cc1,-3.0,25*,104.0,94.0,1.2,i,i,i,-1.1,-11.5
Cc1cc(C)n(-c2nc(NC(C)(C)C)nc(NC(C)(C)C)n2)n1,6.0,i,107.0,106.0,0.8,i,x,x,x,x
O=C(CSc1ccc(F)cc1)N1CCC(c2nc3ccccc3s2)CC1,x,100*,x,x,0.8,i,29.0%*,i,-1.18,-6.5
Cc1cccc(OCC(=O)Nc2nc3ccc([N+](=O)[O-])cc3s2)c1,3.0,25*,104.0,102.0,-0.7,i,i,i,-0.962,2.0
COCc1cc(C(C)=O)ccc1OCC(=O)Nc1ccc(NC(C)=O)cc1,2.0,i,103.0,96.0,1.4,i,x,x,x,x
Cc1cc(C(C)(C)C)oc1C(=O)N(CC(=O)NC1CCCC1)c1ccc(F)cc1,-9.0,i,87.0,81.0,2.0,i,x,x,x,x
SMILES,MEKK2mut PB1 HTS,TMEM16A inh,MEKK3 PB1 HTS,MEKK2wt PB1 HTS,NTR1 agonist,TMEM16A act,TMEM16A reconf,HEK293 Ca mobil,YFP-HEK293 quench,ClC-1 inh
COc1ccc(C2SCC(=O)N2CCCN(C)C)cc1 (stereo unspecified),2.0,25*,93.0,99.0,1.4,i,i,i,-0.864,-4.0
CC(C)OCCCNc1ncnc2c1[nH]c1ccccc12,9.0,100*,100.0,105.0,0.2,i,38.5%*,i,-1.05,-21.5
COc1ccc(S(=O)(=O)N2CCCCCC2)cc1NC(=O)c1c2c(nc3ccccc13)CCN(Cc1ccccc1)C2,-1.0,i,105.0,107.0,-0.3,i,x,x,x,x
O=c1[nH]c2ccc(S(=O)(=O)Nc3ccccc3O)cc2[nH]1,4.0,i,105.0,105.0,-0.1,i,x,x,x,x
CC1Cc2ccccc2N1C(=O)CSc1nnc2n1C(C)(C)Cc1ccccc1-2 (stereo unspecified),-2.0,i,101.0,97.0,-0.5,i,x,x,x,x
O=S(=O)(Nc1nnc(-c2ccccc2)s1)c1ccc(Cl)cc1,-10.0,100*,86.0,88.0,-0.6,i,38.0%*,i,-0.902,-18.5
O=C(CCN1C(=O)/C(=C/c2ccco2)SC1=S)Nc1ccc(O)cc1C(=O)O,3.0,i,101.0,101.0,0.3,i,i,i,-0.728,-4.5
CCOC(=O)C1=C(CC)Nc2ccccc2N=C1NC(=O)c1ccc(S(=O)(=O)N(C)C)cc1,2.0,i,102.0,98.0,-0.4,i,x,x,x,x
Cc1ccccc1-c1cc(C(=O)n2cccn2)c2cc(Cl)ccc2n1,3.0,25*,104.0,103.0,-0.2,i,i,i,-0.989,-10.0

# Assay outcomes: PubChem BioAssay, several laboratories
